Data on 29 compounds can be found in PubChem BioAssay (NCATS).

Results filed as inconclusive are left out. More than one record can exist for a structure, and the calls need not agree. Calls of active or inactive are those of the source. Calls come from the whole dose curve; as a rule, active = well fitted curve in the direction sought with a large enough effect; inconclusive = small, poorly fitted or top-dose-only effect, or another doubt; inactive = no such curve, though single readings can be large; an effect the other way counts as inactive or inconclusive.

The target of assay [1] is Glutathione peroxidase 1 (Homo sapiens) (UniProt P07203). Nature of the assay: Primary qHTS Assay for Inhibitors of Recombinant Selenoprotein Glutathione Peroxidase 1 (GPX1) (AID 1845191). Note: nearly all actives have a fitted effect of over 65% in size. Note: potency is the fitted concentration of half-maximal effect. Summed up:
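Recombinant GPX1 (10 nM final) was preincubated with compound for 30 min at room temperature, then reacted with 1 mM GSH, 0.5 mM CHP, 0.5 mM NADPH and 100 nM glutathione reductase; NADPH fluorescence (340/450 nm) was read at 0 and 15 min.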

Assay [2] addresses Phospholipid hydroperoxide glutathione peroxidase GPX4 (Homo sapiens) (UniProt P36969). Kind of assay: Primary qHTS Assay for Inhibitors of Recombinant Selenoprotein Glutathione Peroxidase 4 (GPX4) (AID 1845192). Note: nearly all actives have a fitted effect of over 65% in size. Note: potency is the fitted concentration of half-maximal effect. The gist of the method:
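GR-coupled readout: 100 nM GR, 1 mM GSH, 0.5 mM NADPH; NADPH fluorescence (ex 340/em 450 nm) read at t=0 and after 15 min RT. GPX4 200 nM, preincubated 30 min with compound; substrate 0.5 mM CHP.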

The target of assay [3] is Luciferin 4-monooxygenase (Photinus pyralis) (UniProt P08659). Nature of the assay: Primary firefly luciferase (FLuc) qHTS assay for identification of artifact compounds. (AID 1845220). Note: nearly all actives have a fitted effect of over 60% in size. The note with it: outcome: dose series up to 54.1 µM unless noted. Summed up:
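In this counter-screen for luciferase artifacts, test compounds met substrate (10 uM each luciferin and ATP) before 10 nM enzyme started the reaction. Light output was measured 5 min later.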

Assay [4] can be described thus: Primary fluorescence-based thiol-reactive (MSTI) qHTS assay for identification of artifact compounds. (AID 1845221). Note: nearly all actives have a fitted effect of over 65% in size. Note: potency is the fitted concentration of half-maximal effect. Summed up:
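Curve-fitted percent inhibition (4-parameter Hill) derived from fluorescence, Ex 525/Em 598 nm, scaled with Acetyl-MSTI and MSTI; 1 h incubation at room temperature.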

For assay [5], the system named is Nanoluciferase (engineered Oplophorus gracilirostris luciferase). Nature of the assay: Primary Nanoluciferase (NLuc) qHTS assay for identification of artifact compounds. (AID 1845222).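 Note: NLuc secreted into diluted conditioned medium of S16 cells; series mostly up to about 54 µM.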 Summed up:
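Using secreted nanoluciferase in S16 culture medium (0.22 um filtered, 1:55 dilution), compounds were preincubated 15 min at RT. Signal was generated with Nano-Glo reagent (1:100) over 5 min.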

Assay [6] is described as follows: Primary redox qHTS assay for identification of artifact compounds. (AID 1845223). The gist of the method: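 Amplex Red (25 uM) and HRP (250 mU/mL) in HBSS, with compounds for 15 min, then 250 uM DTT for 30 min, room temperature, dark. Fluorescence 525/598 nm read; normalized to DMSO and 10 uM DA3003; Hill fit.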

Chain of Phospholipid hydroperoxide glutathione peroxidase GPX4 (Homo sapiens) (P36969 whole entry, looked up): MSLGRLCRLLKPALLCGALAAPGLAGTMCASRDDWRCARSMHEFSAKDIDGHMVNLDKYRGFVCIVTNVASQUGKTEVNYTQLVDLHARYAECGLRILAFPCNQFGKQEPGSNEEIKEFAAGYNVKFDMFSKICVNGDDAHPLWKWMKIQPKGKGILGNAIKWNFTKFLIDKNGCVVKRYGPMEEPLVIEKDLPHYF
Chain of Glutathione peroxidase 1 (Homo sapiens) (P07203 whole entry, looked up): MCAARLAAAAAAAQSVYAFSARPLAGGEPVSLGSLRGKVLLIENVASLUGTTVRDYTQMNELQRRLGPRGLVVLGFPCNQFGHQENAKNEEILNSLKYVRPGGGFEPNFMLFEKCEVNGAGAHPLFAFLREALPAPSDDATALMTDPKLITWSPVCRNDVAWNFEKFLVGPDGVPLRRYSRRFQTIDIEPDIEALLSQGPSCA

Turning to `O=C(O)COc1nn(Cc2ccccc2)c2ccccc12`, the Potency entry in assay [1] and in assay [2] was “inactive” each time.

As to `CC(=O)CCC(=O)O`, the Potency entry in assay [1] and in assay [2] was “inactive” each time.

Consider `O=C1O[C@H](CO)[C@@H](O)[C@H](O)[C@H]1O`, for which the Potency entry in assay [1] and in assay [2] was “inactive” throughout.

Take `O=C1c2c(O)cccc2Cc2cccc(O)c21`: the Potency result in assay [1] and in assay [2] was “inactive” throughout.

On to `Oc1cccc(O)c1`, for which the Potency entry in assay [1] and in assay [2] was “inactive” in each case.

For the compound `CCOc1ccc2ccccc2c1C(=O)N[C@@H]1C(=O)N2[C@@H]1SC(C)(C)[C@@H]2C(=O)O`, the Potency entry in assay [1], in assay [2] and in assay [4] was “inactive” in each case. The result in assay [3] and in assay [5] was inactive.

`COc1ccc2cc1Oc1ccc(cc1)C[C@H]1c3c(cc4c(c3Oc3cc5c(cc3OC)CCN(C)[C@@H]5C2)OCO4)CCN1C`: the Potency result in assay [1], in assay [2] and in assay [4] was “inactive” throughout. Moreover, the call in assay [3], in assay [5] and in assay [6] was inactive.

For the compound `Cc1ccc2nc(N)[nH]c(=O)c2c1Sc1ccncc1`, the Potency entry in assay [1] and in assay [2] was “inactive” each time. The result in assay [3], in assay [5] and in assay [6] was inactive.

On to `Cc1ccc(C(C)C)cc2c(C)ccc1-2`, for which the Potency result in assay [2] was “inactive”.

As to `CCOc1nc2cccc(C(=O)O)c2n1Cc1ccc(-c2ccccc2-c2nn[nH]n2)cc1`, the Potency result in assay [1], in assay [2] and in assay [4] was “inactive” each time. Besides, the compound was classed as inactive in assay [3] and in assay [6].

As for `O=C1Nc2ccc(Cl)cc2[C@@](C#CC2CC2)(C(F)(F)F)O1`, the Potency entry in assay [1], in assay [2] and in assay [4] was “inactive” each time. The outcome in assay [3], in assay [5] and in assay [6] was inactive.

As for `O=C(CCCN1CCN(c2ccccn2)CC1)c1ccc(F)cc1`, the Potency result in assay [1], in assay [2] and in assay [4] was “inactive” each time. For the same compound, the outcome in assay [3], in assay [5] and in assay [6] was inactive.

Consider `COc1ccc2c(c1)C(=O)N(CCc1ccc(S(=O)(=O)NC(=O)NC3CCCCC3)cc1)C(=O)C2(C)C`, for which the Potency result in assay [1], in assay [2] and in assay [4] was “inactive” each time. The call in assay [3], in assay [5] and in assay [6] was inactive.

Turning to `Nc1ccc(S(=O)(=O)Nc2nccs2)cc1`, the Potency entry in assay [1], in assay [2] and in assay [4] was “inactive” in each case. The compound was classed as inactive in assay [3], in assay [5] and in assay [6].

Regarding `CC(C)(C)C(=O)C(Oc1ccc(Cl)cc1)n1ccnc1` (configuration not stated), the Potency entry in assay [1], in assay [2] and in assay [4] was “inactive” each time. Also, the result in assay [3], in assay [5] and in assay [6] was inactive.

For the compound `CC(=O)NC(Cc1ccccc1)C(=O)O` (configuration not stated), the Potency entry in assay [1] and in assay [2] was “inactive” throughout. Further, the outcome in assay [3] was “inactive [at 86.2 µM]”. Besides, in assay [4], the Potency was 11.2 µM (active). In addition, the outcome in assay [5] and in assay [6] was inactive.

Take `CC/C=C(\C(=O)N[C@@H]1C(=O)N2C(C(=O)OCOC(=O)C(C)(C)C)=C(COC(N)=O)CS[C@H]12)c1csc(N)n1`: the Potency in assay [1] was 9.04 µM (active); in assay [2] it was 11.2 µM (active) and inactive. The compound was classed as inactive in assay [3], in assay [5] and in assay [6]. Further, the Potency result in assay [4] was “inactive”.

For the compound `CCN(CC)C(=O)Nc1ccc(OCC(O)CNC(C)(C)C)c(C(C)=O)c1` (configuration not stated), the Potency entry in assay [1], in assay [2] and in assay [4] was “inactive” throughout. Besides, the result in assay [3], in assay [5] and in assay [6] was inactive.

As for `CS(=O)(=O)c1ccc([C@@H](O)[C@@H](CF)NC(=O)C(Cl)Cl)cc1`, the Potency entry in assay [1], in assay [2] and in assay [4] was “inactive” each time. Further, the outcome in assay [3], in assay [5] and in assay [6] was inactive.

Regarding `COc1cc(C)c(Cc2cnc(N)nc2N)cc1OC`, the Potency result in assay [2] was “inactive”.

For `CCOC(CN1CCN(CC(C)C(=O)c2ccccc2)CC1)c1ccccc1` (configuration not stated), the Potency result in assay [1] and in assay [2] was “inactive” in each case. In addition, the result in assay [3] and in assay [5] was inactive.

Turning to `c1ccc(CN(CC2=NCCN2)c2ccccc2)cc1`, the Potency entry in assay [1], in assay [2] and in assay [4] was “inactive” each time. The call in assay [3], in assay [5] and in assay [6] was inactive.

Take `Cc1cc(C(C#N)c2ccc(Cl)cc2)c(Cl)cc1NC(=O)c1cc(I)cc(I)c1O` (configuration not stated): the Potency result in assay [1], in assay [2] and in assay [4] was “inactive” throughout. In addition, the outcome in assay [5] and in assay [6] was inactive.

`CCCCN1CCCC[C@H]1C(=O)Nc1c(C)cccc1C`: the Potency entry in assay [1], in assay [2] and in assay [4] was “inactive” in each case. For the same compound, the result in assay [3], in assay [5] and in assay [6] was inactive.

Consider `CCCCOc1cc(C(=O)OCCN(CC)CC)ccc1N`, for which the Potency result in assay [1], in assay [2] and in assay [4] was “inactive” throughout. For the same compound, the compound was called inactive in assay [3], in assay [5] and in assay [6].

As for `Cc1cccc(Nc2cc(Cl)nc(SCC(=O)O)n2)c1C`, the Potency entry in assay [1], in assay [2] and in assay [4] was “inactive” each time. Further, the compound was classed as inactive in assay [3] and in assay [6].

As to `CN1CCOC(c2ccccc2)c2ccccc2C1` (configuration not stated), the Potency entry in assay [1], in assay [2] and in assay [4] was “inactive” throughout. The compound was classed as inactive in assay [3], in assay [5] and in assay [6].

As for `CC(C)(O)c1ccccc1CC[C@@H](SCC1(CC(=O)O)CC1)c1cccc(/C=C/c2ccc3ccc(Cl)cc3n2)c1`, the Potency entry in assay [1], in assay [2] and in assay [4] was “inactive” in each case. For the same compound, the compound was classed as inactive in assay [3], in assay [5] and in assay [6].

Take `O=c1[nH]cnc2c1ncn2[C@@H]1O[C@H](CO)[C@@H](O)[C@H]1O`: the Potency result in assay [1], in assay [2] and in assay [4] was “inactive” throughout. In addition, the outcome in assay [3], in assay [5] and in assay [6] was inactive.
